A selection: hits, their analogues and other compounds. The true share with any hit is near 8.3%.
Giardia FBPA inh – qHTS Assay for Inhibitors of Fructose-1,6-bisphosphate Aldolase from Giardia Lamblia; AID 2451, 2010; Potency, µM (top dose mostly 59.6 µM), inactives show at the highest dose activity, negative = inhibition, most hits filed as inhibitors; A8B2U2; purified Giardia FBPA; actives 0.71% (n = 290,000); also: potency is read from the fitted curve at half-maximal effect; nearly all actives have a fitted effect of over 55% in size
Target sequence (A8B2U2 whole entry, looked up): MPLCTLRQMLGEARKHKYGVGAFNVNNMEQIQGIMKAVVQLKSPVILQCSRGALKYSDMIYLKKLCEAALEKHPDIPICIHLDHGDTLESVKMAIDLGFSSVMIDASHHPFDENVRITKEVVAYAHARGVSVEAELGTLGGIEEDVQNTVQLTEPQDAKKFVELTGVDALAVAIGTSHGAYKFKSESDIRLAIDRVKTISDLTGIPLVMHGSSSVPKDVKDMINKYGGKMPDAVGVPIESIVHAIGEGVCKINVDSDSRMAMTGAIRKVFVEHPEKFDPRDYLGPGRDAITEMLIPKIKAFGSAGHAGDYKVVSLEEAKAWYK
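40 nM FBPA preincubated 10 min at RT with compound (up to 57.5 uM final), then substrate plus GAPDH/TPI/NAD/arsenate coupling and diaphorase/resazurin added. Fluorescence read after 20 min at RT, 525/598 nm.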
Marburg entry inh – qHTS for inhibitors of binding or entry into cells for Marburg Virus | Potency, µM (doses to about 37.8 µM), for inactives: at the highest dose activity change, negative = inhibition, actives largely listed as inhibitors | actives 1.8% (n = 300,000) | AID 540276, 2011 | Marburg virus pseudotyped entry inhibition, cell reporter; calls by dose curve; tested in HEK293 cells; also: potency is read from the fitted curve at half-maximal effect
HCV inhibitor – qHTS Assay for Inhibitors of Hepatitis C Virus (HCV); actives 3.4% (n = 340,000); Potency, µM (top dose mostly 41.8 µM), without a hit: top-dose activity change, negative = inhibition, usual class: inhibitors; Huh7.5.1 HCVcc-Cre infection, luciferase reporter, 44 h; AID 651820, 2012; also: potency is read from the fitted curve at half-maximal effect
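Whole-lifecycle infectious HCVcc-Cre system; cells 1,000/well, compound then virus (~0.5 moi) added 4 h after plating, 44 h culture. Luciferase read 15 sec following 15 min substrate incubation, room temp.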
HCMV inh – qHTS Assay for inhibitors of the human cytomegalovirus (HCMV); activity change, negative = inhibition, % at 57.5 µM; AID 1259415, 2018; HFF cells, HCMV-luciferase reporter, 72 h; active compounds read low; actives 4.5% (n = 410,000); in the data active = activity change below about -60%; inconclusive = no clear call, values can overlap the other calls; inactive = above about -39%
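Inhibition of viral replication was scored as loss of reporter luminescence in HFFs infected with HCMV-luciferase (MOI 1 PFU/cell) for 72 h; compounds tested at 2 doses, normalized to buffer and Salinomycin controls.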
LASV entry inh – qHTS for Inhibitors of binding or entry into cells for Lassa Virus. actives 1.2% (n = 300,000). Potency, µM (highest dose often 37.9 µM), inactives show top-dose activity change, negative = inhibition, usual class: inhibitors. Lassa virus pseudotype entry inhibition, cell reporter; calls by dose curve; tested in HEK293 cells; also: potency is read from the fitted curve at half-maximal effect; nearly all actives have a fitted effect of over 50% in size
FMDV antiviral – High Throughput Screening for Foot and Mouth Disease Virus Antivirals; Potency, µM (highest dose often 57.9 µM), for the others: top-dose activity change, negative = inhibition, actives largely listed as inhibitors; actives 1.2% (n = 410,000); FMDV antiviral cell-based qHTS; calls by dose curve; tested in HEK293T cells; also: read-out not given here; potency is read from the fitted curve at half-maximal effect; nearly all actives have a fitted effect of over 45% in size
Numbers without * were called inactive; u = inconclusive; x = not tested or not shown; [ ] = another dose, or the depositor's remark. Unless noted, calls follow the shape of the dose curve; as a rule, active = well fitted curve in the direction sought with a large enough effect; inconclusive = small, poorly fitted or top-dose-only effect, or another doubt; inactive = no such curve, though single readings can be large; an effect the other way counts as inactive or inconclusive. % is scaled to controls: 0 for no effect and ±100 for the full control effect.

SMILES	Giardia FBPA inh	Marburg entry inh	HCV inhibitor	HCMV inh	LASV entry inh	FMDV antiviral
O=S(=O)(/N=C(/Nc1ccc(Cl)c(S(=O)(=O)N2CCOCC2)c1)c1ccc(F)cc1)c1ccccc1	x	u	-15%	-34	u	25%
NS(=O)(=O)c1cccc(NC(=O)CSc2nc3ccccc3c(=O)n2CCCN2CCOCC2)c1	9%	-13%	12%	-14	u	-7%
COc1ccc(OC)c(C(c2nnnn2C2CCCC2)N2CCc3ccccc3C2)c1 (centres undefined)	-11%	u	11µM*	-10	u	-9%
CCN(CC)c1nc(-c2ccccc2)nc2ccccc12	u	u	11µM*	-63*	-9%	u
O=C(c1ccco1)N1CCN(C(=O)C2CCCc3c2[nH]c2ccc(Cl)cc32)CC1 (centres undefined)	-6%	2.8µM*	u	-38	4.5µM*	-13%
CC(C)=NO[C@@H](C)c1cn([C@H](CO)Cc2ccccc2)nn1	2%[12.9 µM]	x	x	x	x	x
CCCn1nc(NC(=O)c2cccs2)c2cc3ccc(C)cc3nc21	-16%	x	14µM*	-28	x	-15%
O=C(Nc1cccnc1)c1ccc(-c2cc(Cl)ccc2Cl)o1	0%	-26%[46.1 µM]	11µM*	1	-7%	3%
Cc1nc(NC2CCCCC2)c2nc(-c3ccccc3)n(CCN3CCCC3)c2n1	5%	x	x	x	x	x
CCc1ccc(C(=O)N2CCN(c3ccc(NC(=O)c4ccco4)cc3)CC2)cc1	-2%	18%	x	13	u	u
O=c1nc2sc3ccccc3n2c(=O)n1-c1cccc(Cl)c1	-2%	u	11µM*	x	u	72%
Cc1cccc(CCNC(=O)c2cc(S(=O)(=O)N3CCCC3)cn2C)c1	-4%	x	8.9µM*	2	x	4%
CCCc1ccc(-c2ccc(C(=O)O)cc2)nc1	u	u	21%	42	12µM*	x
CCc1nc(N)nc(N)c1-c1ccc(Cl)c(N=[N+]=[N-])c1	x	u	u	-79*	u	u
CCOC(=O)Cc1csc(NC(=O)COc2ccc(C)c(C)c2)n1	-1%	6%[46.1 µM]	-17%	11	8%[46.1 µM]	-12%
O=C(Nc1ccc(Br)cc1)c1ccc(F)c(S(=O)(=O)N2CCN(c3ccccn3)CC2)c1	6%	u	7.1µM*	-89*	u	u
CCc1nc(CN2CCCC(C(=O)c3ccc4c5c(cccc35)CC4)C2)c(C)[nH]1 (centres undefined)	-8%	u	10µM*	u	-29%	u
COc1ccc(-c2nc3cnc(OC)nc3n(C)c2=O)cc1	4%	x	x	x	x	20%
CCCNC(=O)c1csc(Nc2cccc3ccccc23)n1	-5%	x	5%	79	x	-13%
COc1ccc(OC)c(NC(=O)c2cn(CC(C)C)c(=O)c3cc(OC)c(OC)cc23)c1	x	-50%[46.1 µM]	x	-20	u	-28%
O=C(/C=C/Nc1ccccc1Br)c1ccccn1	4%	u	-9%	-85*	1.1µM*	2.2µM*
COc1ccc(Br)cc1/C=N/Nc1cccc(C(=O)O)c1	10%	19%	18%	79	20%	36%
COc1ccccc1NS(=O)(=O)c1ccc(N/N=C/C=C/c2ccccc2[N+](=O)[O-])c([N+](=O)[O-])c1	0%	-18%	34%	-28	20%	6%

Bioassay records from PubChem.
